An excerpt weighted towards active compounds, which were near 12% of everything screened.
BAZ2B inh = inhibitors of human BAZ2B bromodomain; Potency, µM (highest dose often 114 µM), usual class: inhibitors; Q9UIF8; AID 504333; 4.4% of 360,000 active; AlphaScreen BAZ2B-H3K14Ac peptide displacement; further: nearly all actives have a fitted effect of over 60% in size
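Inhibition is scored as reduced AlphaScreen emission. The BAZ2B/b-H3(5-23)K14Ac complex (50 nM each) in PBS pH 7.4, 0.01% Tween-20 meets compound (up to 110 uM) for 30 min at RT before bead addition.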
HP1b binding inh = HP1-beta chromodomain-methylated histone interaction inhibition; AlphaScreen HP1-beta / biotin-H3K9me3 peptide binding; P83916; Potency, µM (series often up to 114 µM), actives largely listed as inhibitors; 0.56% of 390,000 active; further: nearly all actives have a fitted effect of over 70% in size
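AlphaScreen: HP1-beta (50 nM) preformed 30 min with biotin-H3(1-18)K9me3 peptide (50 nM) in PBS pH 7.4, 0.01% Tween-20. Compound added for 30 min at RT, then streptavidin donor/nickel chelate acceptor beads (10 ug/mL) for 30 min.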
L3MBTL1 block = blocks human L3MBTL1; Q9Y468; AlphaScreen L3MBTL1–H3K9me1 peptide binding; Potency, µM (series often up to 57.1 µM), actives largely listed as inhibitors; 0.66% of 230,000 active; AID 485360; further: nearly all actives have a fitted effect of over 60% in size
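L3MBTL1 50 nM + b-AHA-H3(1-15)K9me1 75 nM, 30 min RT; compound added, 30 min RT; streptavidin donor/Ni-chelate acceptor beads 10 ug/mL each final, 30 min RT dark; AlphaScreen read.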
G9a block = blocks human histone lysine methyltransferase G9a | Q96KQ7 | G9a H3K9 monomethylation, AlphaScreen, 2 h | Potency, µM (top dose mostly 102 µM), hits mostly inhibitors | 8.8% of 350,000 active | AID 504332; further: nearly all actives have a fitted effect of over 75% in size
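Enzyme 20 nM + cpd, 15 min RT; add b-H3K9 pep 500 nM / SAM 20 uM; 2 h RT; anti-H3K9me1 Ab 0.5 ug/mL + SA donor / anti-rabbit acceptor beads 20 ug/mL each, 10 min; AlphaScreen read.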
JMJD2A Tudor = JMJD2A Tudor domain (human) inhibition; O75164; AlphaScreen JMJD2A-Tudor / H3K4me3 peptide binding; Potency, µM (series often up to 114 µM), actives largely listed as inhibitors; 4.4% of 390,000 active; AID 504339; further: nearly all actives have a fitted effect of over 50% in size
Sfp PPTase inh = inhibitors of Bacillus subtilis Sfp phosphopantetheinyl transferase; Biochemical Sfp PPTase activity, qHTS; Potency, µM, hits mostly inhibitors; 3.5% of 310,000 active; AID 1490;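 further: the enzyme is Sfp with the accession as filed and its product quenches rhodamine fluorescence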
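Sfp 15 nM + cpd, 15 min RT; start w/ rhodamine-CoA 5 uM, BHQ-2-YbbR 12.5 uM (final); 50 mM Hepes pH 7.6, 10 mM MgCl2, 0.01% NP-40, 0.01% BSA; read 525/598 nm at 0 and 30 min.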
A number is an active result; [ ] = another dose, or the depositor's remark. The call rests on the fitted dose curve; in most records, active means well fitted curve in the direction sought with a large enough effect; inconclusive means small, poorly fitted or top-dose-only effect, or another doubt; inactive means no such curve, though single readings can be large; an effect the other way counts as inactive or inconclusive.

Screening CCOC(=O)c1c(CSC(=N)N)n(-c2ccccc2)c2cc(Br)c(OC(C)=O)cc12 returned BAZ2B inh inconclusive, HP1b binding inh inactive, L3MBTL1 block inactive, G9a block 50µM, JMJD2A Tudor inconclusive and Sfp PPTase inh inconclusive.
For CCC(C)NCCOCCOc1ccc(Cl)c2ccccc12 (stereo not drawn) the results were BAZ2B inh inconclusive, HP1b binding inh inactive, L3MBTL1 block inactive, G9a block 12.6µM, JMJD2A Tudor inactive and Sfp PPTase inh 20µM.
COCCNC(=S)Nc1ccc([N+](=O)[O-])cc1C was read as BAZ2B inh inactive, HP1b binding inh inactive, L3MBTL1 block inactive, JMJD2A Tudor inactive and Sfp PPTase inh 56µM.
Screening COc1ccccc1NCC(=O)c1ccc(Cl)cc1 returned BAZ2B inh inconclusive, HP1b binding inh inconclusive, G9a block 50µM, JMJD2A Tudor inconclusive and Sfp PPTase inh 50µM.
Screening COCCCNCCCOc1ccc(C(C)(C)c2ccccc2)cc1 returned BAZ2B inh 45µM, HP1b binding inh inconclusive, L3MBTL1 block inactive, G9a block 2.8µM, JMJD2A Tudor 6.3µM and Sfp PPTase inh 56µM.
COC(=O)c1ccccc1CSc1nsc(C)c1C#N was read as BAZ2B inh inactive, HP1b binding inh inactive, G9a block 16µM, JMJD2A Tudor inactive and Sfp PPTase inh 50µM.
Screening Cc1cc(C)c2c(=O)cc(C(=O)Nc3sc4c(c3C(=O)NCC3CCCO3)CCCC4)oc2c1 (stereo not drawn) returned BAZ2B inh inactive, HP1b binding inh inactive, G9a block inactive and JMJD2A Tudor inactive.
`CC(C)C(NC(=O)c1ccco1)C(=O)NC1CCCCCC1` (stereo not drawn) gave BAZ2B inh inactive, HP1b binding inh inactive, G9a block 79.4µM, JMJD2A Tudor inactive and Sfp PPTase inh inactive.
`CC1Cc2ccccc2N1C(=O)c1cccnc1` (stereo not drawn) gave BAZ2B inh inactive, HP1b binding inh inactive, L3MBTL1 block inactive, G9a block 50µM, JMJD2A Tudor inactive and Sfp PPTase inh inactive.
O=C(CSc1nc2ccccc2[nH]1)N1CCN(c2ccccc2)CC1 was read as BAZ2B inh inactive, HP1b binding inh inactive, L3MBTL1 block inactive, G9a block inconclusive, JMJD2A Tudor inactive and Sfp PPTase inh inactive.
C=CCN1C(=O)C(CC(C)C)NC1=S (stereo not drawn) was read as G9a block inactive[12.7 µM] and Sfp PPTase inh inactive.
Screening Cc1cc(C)nc(S/C=C/C(=O)c2ccccc2F)n1 returned BAZ2B inh inactive, HP1b binding inh inactive, L3MBTL1 block inactive, G9a block 14µM, JMJD2A Tudor inconclusive and Sfp PPTase inh inactive.
CCC(C)c1cc([N+](=O)[O-])cc([N+](=O)[O-])c1OC(C)=O (stereo not drawn) was read as Sfp PPTase inh inactive.
For CN(C(=O)Cn1nc(Cc2cccnc2)c2ccccc2c1=O)c1cccc(C(F)(F)F)c1 the results were BAZ2B inh inactive, HP1b binding inh inactive, G9a block inactive and JMJD2A Tudor inactive.
For CCCCCOC(=O)C(C)c1c(C)[nH]c(=S)[nH]c1=O (stereo not drawn) the results were BAZ2B inh inactive, HP1b binding inh inactive, L3MBTL1 block inactive, G9a block 70.8µM, JMJD2A Tudor inactive and Sfp PPTase inh inactive.
Cc1cccc(CCNC(=O)C2CCN(c3ncnc4c3nc3n4CCCCC3)CC2)c1 was read as BAZ2B inh inactive, HP1b binding inh inactive, G9a block inactive and JMJD2A Tudor inactive.
Nn1c(-c2ccccn2)nnc1-c1ccccn1 was read as BAZ2B inh 31.6µM, HP1b binding inh inactive, L3MBTL1 block inactive, G9a block inactive[12.7 µM], JMJD2A Tudor 79.4µM and Sfp PPTase inh inactive.
Screening Cc1ccc(NC(=O)/C(C#N)=C/c2ccc(-c3ccc(Cl)c(C(=O)O)c3)o2)cc1C returned BAZ2B inh inactive, HP1b binding inh inactive, G9a block inactive and JMJD2A Tudor inactive.
C=CCn1c(SCC(=O)NC2CC2)nnc1-c1ccccn1 was read as BAZ2B inh inconclusive, HP1b binding inh inactive, G9a block inactive, JMJD2A Tudor inactive and Sfp PPTase inh inactive.
For CC(C)c1ccc(N2CCN(C(=O)c3ccccc3NC(=O)/C=C\C(=O)O)CC2)cc1 the results were BAZ2B inh inactive, HP1b binding inh inactive, G9a block inconclusive, JMJD2A Tudor inactive and Sfp PPTase inh 79µM.
CCn1cc(S(=O)(=O)NCCc2ccccc2OC)cn1 was read as BAZ2B inh inactive, HP1b binding inh inactive, G9a block inactive, JMJD2A Tudor inactive and Sfp PPTase inh inactive.
For COc1cccc(CN(C(=O)Cc2c[nH]c3ccccc23)C(C(=O)NC2CCCCC2)c2ccc(C)o2)c1 (stereo not drawn) the results were BAZ2B inh inactive, HP1b binding inh inactive, L3MBTL1 block inactive, G9a block inconclusive, JMJD2A Tudor inconclusive and Sfp PPTase inh inactive.
Screening O=C(COC(=O)/C=C/c1ccco1)Nc1ccc(F)cc1Cl returned BAZ2B inh inconclusive, HP1b binding inh inactive, L3MBTL1 block inactive, G9a block inconclusive, JMJD2A Tudor inactive and Sfp PPTase inh inactive.
For Cc1cc[n+](-c2[nH]c(=O)sc2/C=N/N=C(\[O-])c2ccncc2)cc1 the results were BAZ2B inh 56.2µM, HP1b binding inh inactive, G9a block inactive, JMJD2A Tudor inactive and Sfp PPTase inh inactive.
Screening CCOC(=O)c1c(C)n(CCOc2ccccc2)c2ccc(O)cc12 returned BAZ2B inh inactive, HP1b binding inh inactive, G9a block 4µM, JMJD2A Tudor inactive and Sfp PPTase inh 71µM.
For COc1ccc(CN(CC2CCCO2)S(=O)(=O)c2ccc(C(=O)O)cc2)cc1OC (stereo not drawn) the results were BAZ2B inh inactive, HP1b binding inh inactive, L3MBTL1 block inactive, G9a block 56.2µM, JMJD2A Tudor inactive and Sfp PPTase inh inactive.
For O=c1c2cn(Cc3ccccc3)c3ccccc3c-2nn1Cc1ccc(F)cc1Cl the results were BAZ2B inh inactive, HP1b binding inh inactive, G9a block inactive, JMJD2A Tudor inactive and Sfp PPTase inh inactive.
`O=C(/C=C/c1ccco1)Nc1cccc(NC(=O)/C=C/c2ccco2)n1` gave BAZ2B inh inconclusive, HP1b binding inh inactive, L3MBTL1 block inconclusive, G9a block 10µM, JMJD2A Tudor inconclusive and Sfp PPTase inh inactive.
CN(CC(=O)Nc1ccc(Cl)c(C(F)(F)F)c1)C(=O)c1cccc2cccnc12 was read as BAZ2B inh inactive, HP1b binding inh inactive, L3MBTL1 block inactive, G9a block inactive[12.7 µM] and JMJD2A Tudor inactive.
Screening Cc1ccc(O)c(CNc2cccc3cccnc23)c1 returned BAZ2B inh 32µM, HP1b binding inh inconclusive, L3MBTL1 block inactive, JMJD2A Tudor inconclusive and Sfp PPTase inh inconclusive.
O=c1c(-c2ccco2)[n+]([O-])c2ccccc2n1OCc1ccccc1F was read as BAZ2B inh inactive, HP1b binding inh inactive, G9a block inactive[12.7 µM], JMJD2A Tudor inactive and Sfp PPTase inh inactive.
Screening S=C(Nc1ccc(N2CCOCC2)cc1)Nc1ccc2nc(-c3ccco3)c(-c3ccco3)nc2c1 returned BAZ2B inh inconclusive, HP1b binding inh inactive, G9a block 31.6µM, JMJD2A Tudor inconclusive and Sfp PPTase inh inactive.

Compound activity from PubChem BioAssay.
